Source: PubChem
The entries come from a sample that favours hits as a whole.
PDI inh: inhibitors of human PDI, primary screen, biochemical, turbidity, single point, plate reader. inhibition, % at 10 µM. hit rate 0.052% among 350,000. AID 588391, 2011. PDI insulin aggregation turbidity, A650, 90 min;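 active = mean inhibition across replicates of 30% or more, whatever share of single replicates reach that level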
ALR inh: inhibitors of human ALR sulfhydryl oxidase, primary screen, biochemical, H2O2 detection, HRP-luminol luminescence, single point | inhibition, % (concentration not given with the values) | FAD-linked sulfhydryl oxidase ALR (Homo sapiens), P55789 | purified ALR, DTT oxidation | hit rate 3.8% among 290,000 | AID 485317, 2010;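 active = mean replicate inhibition above about 79%, with every replicate also reaching it, limit read from the data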
Target sequence (P55789 whole entry, looked up): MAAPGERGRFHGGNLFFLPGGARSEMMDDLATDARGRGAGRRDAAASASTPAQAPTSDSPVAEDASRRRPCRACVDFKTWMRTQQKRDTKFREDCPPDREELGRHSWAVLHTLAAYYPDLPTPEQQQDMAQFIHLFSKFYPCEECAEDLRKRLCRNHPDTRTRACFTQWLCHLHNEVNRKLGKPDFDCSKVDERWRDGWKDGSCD
ERp5 block: inhibitors of ERp5-driven insulin aggregation, primary screen, biochemical, turbidity, absorbance 650 nm, single point. inhibition, % at 9.99 µM. hit rate 0.05% among 350,000. AID 651711, 2012. 90 min;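 active = mean replicate inhibition above about 25%, with every replicate also reaching it, limit read from the data, passing the limit was not always enough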
PglD DTNB: C. jejuni PglD acetyltransferase inhibitors, primary screen, biochemical, DTNB colorimetric, single point | UDP-N-acetylbacillosamine N-acetyltransferase PglD (Campylobacter jejuni) | purified PglD enzyme, DTNB colorimetric CoA detection | inhibition, % at 12.5 µM | hit rate 0.098% among 360,000 | AID 602405, 2012; in the data active = inhibition above about 16%, passing the limit was not always enough
ARNT-TACC3 inh: disruptors of ARNT/TACC3 protein interaction, primary screen, biochemical, AlphaScreen, single concentration | Transforming acidic coiled-coil-containing protein 3 (Homo sapiens), Q9Y6A5 | AlphaScreen His-ARNT PAS-B/GST-TACC3 binding, luminescence; TACC3 fragment carries E629A point mutation | inhibition, % at 9.99 µM | hit rate 0.66% among 390,000 | AID 623870, 2012;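 active = mean inhibition of replicates at least 50% and at least half of replicates each reaching 50%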;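 also: 0% = complete ARNT plus TACC3 wells and 100% = ARNT alone without TACC3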
CendR NRP1 mod: modulators of CendR peptide binding to NRP-1, primary screen, biochemical, fluorescence polarization, uHTS | hit rate 0.85% among 360,000 | inhibition, % at 25 µM | FAM-RPARPAR peptide binding to NRP-1 | Neuropilin-1 (Homo sapiens), O14786 | AID 602438, 2012;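 active = inhibition or corrected inhibition above about 18%, plus a signal ratio from 0.5 to 1.5, limit read from the data, passing the limit was not always enough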
Numbers without * were called inactive; x = no result shown.

SMILES	PDI inh	ALR inh	ERp5 block	PglD DTNB	ARNT-TACC3 inh	CendR NRP1 mod
CCCS(=O)(=O)c1nc(S(=O)(=O)c2ccc(C)cc2)c(N2CCCC2)s1	-4	-9	x	-4	x	19*
O=C(NCc1ccccn1)C(=O)NCC(c1ccco1)N1CCOCC1 (stereo unspecified)	3	-3	-10	x	-4	0
Oc1ccc(/C=N/N=C/c2ccc(O)cc2)cc1	-9	96*	1	x	-5	-2
O=C(Nc1nc(-c2ccccc2)c(-c2ccccc2)o1)c1ccc(F)cc1	13	3	x	2	46*	5
COc1ccc(-c2ccc(-c3nc4c(c(=O)[nH]c(=O)n4Cc4ccccc4)n3C)o2)c([N+](=O)[O-])c1	3	-12	1	-4	24*	-16
COc1ccc(S(=O)(=O)Nc2ccc3c(c2)CC(=O)N([C@H](C)CO)C[C@@H](C)[C@@H](CN(C)C)O3)cc1	x	x	7	3	19	x
COc1ccc(-c2cnc3c(c2)C(=O)N([C@@H](C)CO)C[C@@H](C)[C@H](CN(C)C(=O)Cc2ccccn2)O3)cc1	x	x	-1	-1	-1	x
CC(C)NC(=O)N(C)C[C@@H]1OCCCC[C@@H](C)Oc2ccc(NC(=O)Nc3ccc4c(c3)OCO4)cc2C(=O)N([C@@H](C)CO)C[C@H]1C	x	x	-12	4	-9	x
Cc1c(O)c(CN2CCCCC2)cc2c1oc(=O)c1ccccc12	3	18	x	x	-13	14
COc1ccc(C(=O)Nc2nc(C)cc(C)n2)cc1	7	-4	0	x	-7	4
CC(=O)Nc1ccc(SCC(=O)NC(=O)c2ccc(S(=O)(=O)N(C)C)cc2)cc1	-7	99*	18	3	3	15
CCOCCOC(=O)C(C)Oc1ccc(Oc2ncc(Cl)cc2Cl)cc1 (stereo unspecified)	4	-86	5	6	-14	1
CC(C)(C)C1=CC(=O)C(=O)C(C(C)(C)C)=C1	18	-8	x	1	-6	4
N#C[C@@H]1[C@@H](c2ccccc2-c2ccc(F)cc2)[C@H](CO)N1C(=O)NC1CCCC1	x	x	-2	x	x	x
CC(C)NC(=O)N1CCCCN2[C@@H](CO)[C@H](c3ccc(C#Cc4ccccc4)cc3)[C@@H]2C1	x	x	18	-4	-1	x
CCOC(=O)N1CCN(C(=O)c2cc3n(n2)C(C(F)(F)F)CC(c2ccc4c(c2)OCO4)N3)CC1 (stereo unspecified)	9	-15	1	0	-1	22*
C[C@H]1CN([C@@H](C)CO)C(=O)c2cc(NC(=O)CCCCCC(=O)Nc3ccccc3N)ccc2O[C@@H]1CN(C)C(=O)Nc1cccc2ccccc12	x	x	11	x	x	x
Cn1cc(C(c2ccccc2OCC(=O)O)c2cn(C)c3ccccc23)c2ccccc21	0	99*	0	-2	13	3
CC(C)(C)c1ccc(C(=O)N/C(=C\c2cccc([N+](=O)[O-])c2)C(=O)Nc2cccc(C(=O)O)c2)cc1	-1	1	3	36*	3	-6
O=C(C[C@H]1C=C[C@H](NC(=O)C2CCC2)[C@@H](CO)O1)NCCCN1CCOCC1	x	x	-3	-4	-6	x
COc1ccccc1NC(=O)c1c(NC(=O)CCC(=O)O)sc2c1CCCCC2	-5	98*	2	2	-4	-16
CCOc1ccc(C(=O)CC(Sc2ccc(C)cc2)C(=O)O)cc1 (stereo unspecified)	-5	95*	0	8	-1	0
Cc1c(Br)c([N+](=O)[O-])nn1CC(=O)NCc1cccs1	13	-4	x	1	-3	25*
CCOc1cc(/C=N/NC(=O)c2cccc(S(=O)(=O)N3CCCC3)c2)ccc1OCC(=O)N(C)C	2	-9	-5	0	-17	7
Oc1ccc(-c2n[nH]c(=S)n2Cc2ccco2)cc1	-2	91*	x	4	-17	7
CC(C)CN1C(=O)c2ccc(C(=O)Nc3ccccc3C(=O)O)cc2C1=O	-4	81*	-3	-9	0	-3
COc1ccc(NC(=O)N2CC(=O)N3[C@H](CO)[C@H](c4ccc(C5=CCCC5)cc4)[C@H]3C2)cc1	x	x	2	x	x	x
Cc1nc(-c2ccc(O)c(O)c2)cs1	0	99*	x	1	7	-10
C[C@@H]1CN([C@@H](C)CO)C(=O)c2cc(C3=CCCCC3)cnc2O[C@H]1CN(C)C(=O)Nc1ccc(F)cc1	x	x	0	-2	-1	x
